This is a sample that favours compounds with a hit; in the whole collection about 6.9% have one here.
SW480 rerep – induces DNA re-replication in SW480 colon adenocarcinoma cells | SW480 DNA re-replication, Hoechst DNA content imaging, 48 h | Potency, µM (titrated, usually from 46.1 µM), for inactives: top-dose re-replication activation, most hits filed as activators | 1.8% of 340,000 active | AID 624297; note: potency is the fitted concentration of half-maximal effect; % of control where 0% means no effect; nearly all actives have a fitted effect of over 55% in size
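Readout is total intensity of Hoechst-stained nuclei, excited at 405 nm and collected at 500-530 nm. Compound treatment lasted 48 hr at 37 C in 5% CO2 before staining.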
MCF10A rereplic – DNA re-replication induction in MCF 10a cells; MCF 10A DNA re-replication, Hoechst nuclear intensity, 48 h; Potency, µM (highest dose often 46.1 µM), for inactives: at the highest dose activity, positive = re-replication, most hits filed as activators; 2.9% of 350,000 active; AID 624296; note: potency is the fitted concentration of half-maximal effect; % of control where 0% means no effect; nearly all actives have a fitted effect of over 50% in size
Giardia killer – kills Giardia lamblia. Giardia lamblia trophozoite viability. activity change, % at 7.66 µM, hits read low. 0.15% of 340,000 active. AID 540267; in the data active = activity change below about -80%; inconclusive = between about -30% and that limit;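 note: parasites exposed to compound for two days anaerobically before the ATP read; % is set by controls: 0 for no effect and ±100 for the full control effect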
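Anaerobic 48 hrs incubation at 37 deg C of 100 trophozoites/well with test compounds; ATPLite 1-Step luminescence, 15-30 min RT, reports cellular ATP as viability.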
IL1B secr inh – inhibitors of inflammasome signaling (IL-1 beta secretion) | 4.7% of 360,000 active | activity change, % at 57.5 µM | THP-1 LPS/ATP IL-1B secretion, AlphaLISA, 16 h; active compounds read low; in the data active = activity change below about -50%; inconclusive = mostly about -30% to -49%; note: % is set by controls: 0 for no effect and ±100 for the full control effect
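Secreted IL-1B measured by AlphaLISA bead assay after 16 h compound exposure of THP-1 cells; compounds (final up to 57.5 uM) added 1 h before LPS (250 ng/mL) and ATP (1.25 mM) stimulation; lower signal means less secretion.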
Vif-A3F inh – inhibitors of Vif-A3F interaction; 0.2% of 390,000 active; HeLa A3F-eYFP + Vif (tagged APOBEC3F with the HIV-1 protein that degrades it), YFP fluorescence increase; AID 602313; Potency, µM (top dose mostly 46.1 µM), without a hit: at the top dose activity, negative = active; note: potency is the fitted concentration of half-maximal effect; % of control where 0% means no effect; nearly all actives have a fitted effect of over 65% in size
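Fluorescence increase (Ex 488/Em 500-530) after overnight compound treatment at 37 deg C flags inhibition of Vif-driven A3F-eYFP loss in stable HeLa A3F-eYFP/Vif cells seeded overnight beforehand.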
Vif-A3G inh – inhibitors of Vif-APOBEC3G interaction; Q9HC16; HeLa A3G-eYFP + Vif (tagged APOBEC3G with the HIV-1 protein that degrades it), YFP fluorescence, overnight; Potency, µM (series often up to 46.1 µM), for the others: at the highest dose activity, negative = active, most hits filed as inhibitors; 0.076% of 410,000 active; AID 602310; note: potency is the fitted concentration of half-maximal effect; % is set by controls: 0 for no effect and ±100 for the full control effect; nearly all actives have a fitted effect of over 60% in size
Target sequence (Q9HC16 whole entry, looked up): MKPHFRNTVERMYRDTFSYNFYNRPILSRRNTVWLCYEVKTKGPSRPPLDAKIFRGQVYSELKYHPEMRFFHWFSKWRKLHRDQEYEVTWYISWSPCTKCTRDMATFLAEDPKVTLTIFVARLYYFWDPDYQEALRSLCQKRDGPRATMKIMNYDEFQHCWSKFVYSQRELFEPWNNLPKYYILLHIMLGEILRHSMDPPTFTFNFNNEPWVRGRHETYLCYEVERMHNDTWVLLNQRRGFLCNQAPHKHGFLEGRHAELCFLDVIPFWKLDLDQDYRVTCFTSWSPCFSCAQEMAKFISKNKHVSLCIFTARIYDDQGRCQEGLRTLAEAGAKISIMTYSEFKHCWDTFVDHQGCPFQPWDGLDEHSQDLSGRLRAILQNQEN
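HeLa cells stably expressing Vif and C-terminally eYFP-tagged A3G, seeded overnight at 37 deg C, then exposed to compound by pintool overnight at 37 deg C. Rise in yellow fluorescence (Ex 488/Em 500-530, Acumen) marks blocked Vif-driven A3G degradation.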
Starred values were filed as active, the others as inactive; u = inconclusive; x = not tested or not shown; [ ] = remark or other dose. Unless noted, calls come from the whole dose curve; as a rule, active = well fitted curve in the direction sought with a large enough effect; inconclusive = small, poorly fitted or top-dose-only effect, or another doubt; inactive = no such curve, though single readings can be large; an effect the other way counts as inactive or inconclusive.

SMILES | SW480 rerep | MCF10A rereplic | Giardia killer | IL1B secr inh | Vif-A3F inh | Vif-A3G inh
CCCCC(=O)Oc1ccccc1C1SCc2cc(C)c(C)cc2CS1 | -5%[9.22 µM] | 2% | 2 | 2 | -6% | 0%
C#CCOCCOCCOCCNc1nc(N2CCN(C(=O)CCCCCCCCCCNC(=O)Cn3cc(C[C@@H](C)O)nn3)CC2)nc(N2CCN(C(=O)CCCCCCCCCCNC(=O)[C@H](CO)n3cc(CCCSC)nn3)CC2)n1 | 8% | 6.5µM* | 9 | -5 | -1% | -13%
CCCCCCc1cc2cc(-c3nnc(-c4ccccc4OC)o3)c(=O)oc2cc1O | 1.2µM* | 6% | 8 | 1 | u | 13µM*
Cc1ccc2nc(Cl)c3cc(C(=O)NC4CCC(C)CC4)sc3c2c1 (centres undefined) | x | x | x | x | 8% | -7%
COc1ccc(-c2n[nH]c(C)c2-c2cnn(-c3ccccc3)c2)c(O)c1C | 15µM* | u | 15 | -18 | 0% | -13%
Cc1oc(-c2ccc(Cl)cc2)nc1Cn1c(=O)cc(C)c2c(C)nn(-c3ccccc3)c21 | x | x | x | x | 3% | 0%
O=C(Nc1ncccc1O)c1ccc2c(c1)OCCO2 | 18% | 11% | 12 | 12 | -13% | 1%
COc1ccccc1CNc1nc(NCc2ccc(C)cc2C)c2sccc2n1 | x | x | x | -80* | x | -5%
CCOC(=O)c1c(CN2CCN(CCO)CC2)n(-c2ccccc2)c2cc(Br)c(O)cc12 | u | u | -12 | -81* | -2% | 1%
CC1(C)OC(=O)C2(Cc3cc([N+](=O)[O-])ccc3N3CCCCC32)C(=O)O1 (centres undefined) | x | x | -12 | x | x | 1%
Cc1sc(NC(=O)c2sc3nc4c(C)cccc4cc3c2N)c(C#N)c1C | u | u | 26 | 3 | u | u
O=C(NCc1ccco1)c1cccc2c1C(=O)c1ccc(N3CCC(Cc4ccccc4)CC3)cc1S2(=O)=O | u | u | 2 | 33 | 10µM* | u
CCN(CC)c1cc(C)nc2nc(-c3ccc(C)cc3)nn12 | x | x | x | x | 3% | 5%
Cc1ccc(N(C)S(=O)(=O)c2ccc3[nH]c(=O)ccc3c2)cc1 | x | x | x | x | -13% | -3%
COc1ccccc1-c1cc(C(=O)Nc2cccnc2)no1 | 0.52µM* | u | -16 | 43 | -13% | -44%
Cn1c2ccccc2c2cnn(CC(=O)NCCCN3CCCCC3)c(=O)c21 | x | x | x | x | 1% | -1%
COCCNCC1C(Oc2ccc(Cl)cc2)C(=O)N1c1ccccc1C (centres undefined) | 5% | 1% | 2 | -17 | 2% | 0%
C=CC[C@H](CC(=O)N(CCO)Cc1ccccc1)C(=O)N[C@H](COC(=O)[C@H](CC=C)CC(=O)OC(C)(C)C)Cc1c[nH]c2ccccc12 | u | 42% | 10 | -60* | -5% | -11%
Cc1ccc(NC(=O)Cn2c(=O)n(CCCCC(=O)NCc3ccc4c(c3)OCO4)c(=O)c3ccccc32)cc1 | x | x | x | x | 1% | -4%
CC(=O)N1CCc2c(sc(NC(=O)c3ccc([N+](=O)[O-])o3)c2C#N)C1 | 2.3µM* | 1.5µM* | -88* | u | -17% | -20%
Cc1ccc(CNC(=O)c2c(C)oc3nc(C)nc(N4CCOCC4)c23)cc1 | x | x | x | x | 1% | 2%
CCN1CCN(c2ccc(NC(=O)COc3ccccc3Cl)cc2)CC1 | -5% | u | 17 | -17 | 7% | 2%
O=C(Cc1ccccc1)N(Cc1cccnc1)c1nc2c(F)cc(F)cc2s1 | x | x | x | x | -6% | -3%
COc1ccc(C(=O)N(CCc2ccccc2)Cc2ccccc2)c(OC)n1 | 11% | u | -10 | -64* | 7% | -1%
COc1ccc(CNc2ncc(-c3ccc(F)cc3)n2C)c2ccccc12 | 2% | u | 37 | -82* | -1% | -13%
SMILES | SW480 rerep | MCF10A rereplic | Giardia killer | IL1B secr inh | Vif-A3F inh | Vif-A3G inh
Cc1nc2ccc(NC(=O)N(C)c3ccccc3)cc2s1 | -265% | 0% | 10 | 20 | -18% | 0%
Cc1cc[n+](CC(=O)c2ccc(F)cc2)c2ccccc12 | x | x | x | x | x | -1%
O=C(NCC1CCCC(CNC(=O)Nc2ccc(Cl)cn2)C1)Nc1ccc(Cl)cn1 (centres undefined) | u | u | 11 | -83* | -1% | -1%
COc1ccc(Br)cc1CN(C)CC(=O)Nc1cccc(S(=O)(=O)N2CCCC2)c1 | u | u | -14 | -52* | 2% | 8%
Cc1cc(C)c(S(=O)(=O)Nc2cc(Cl)c3oc4c(c3c2)C(=O)CCC4)cc1C | x | x | x | x | 3% | 3%
CN(C)c1ccc(C(=O)C(O)c2ccccc2)cc1 (centres undefined) | -1% | 1% | 0 | -7 | x | -1%
COc1cc(-c2ccc3oc(-c4cccc(C)c4)c(C#CC4(O)CCCCC4)c3c2)cc(OC)c1OC | -1% | u | -18 | -63* | 0% | -1%
CCc1ccc(C2CC(c3ccc(Cl)cc3)=NNC2=O)cc1 (centres undefined) | -2% | 9% | -16 | -52* | -4% | -1%
OC(CCN1CCCCC1)(c1ccccc1)c1ccccc1 | -10% | 2% | 5 | 3 | -1% | -1%
Cc1nn(C(=O)c2ccccc2)c(C)c1S(=O)(=O)N1CCOCC1 | x | x | x | x | -9% | 1%
O=C(O)c1ccccc1-c1ccc(/C=C2\SC(=O)N(c3ccccc3)C2=O)o1 | -4% | 11% | -15 | 15 | -5% | -4%
COc1ccc(COc2cc(-c3cccc(OC)c3)nc3ccc(NC(=O)c4ccc(C)cc4)cc23)cc1 | 21µM* | 5.8µM* | -9 | 72 | -2% | -30%
CCOC(=O)c1[nH]c(C)c(C(=O)Nc2cccc(Cl)c2C)c1C | 12µM* | 8.2µM* | 0 | 22 | -17% | u
COC(=O)c1c(NC(=O)CC2Nc3ccccc3NC2=O)sc(C)c1C (centres undefined) | 4% | 10µM* | 3 | 0 | u | -6%
Cc1cccc(NC(=O)CSc2nnc(CNC(=O)c3c(F)cccc3Cl)o2)c1C | x | x | x | x | -3% | -4%
COc1ccc(Cl)cc1NC(=O)CN1C(=O)NC(Cc2c[nH]c3ccccc23)C1=O (centres undefined) | 12% | 4% | -4 | -57* | 7% | -7%
CCOc1ccc(S(=O)(=O)Nc2cc(OC)ccc2OC)cc1 | 0.41µM* | u | 1 | -4 | -24% | u
O=C(COC(=O)c1ccc([N+](=O)[O-])o1)Nc1ccc(N2CCOCC2)cc1 | -17% | -16% | -5 | -14 | 1% | -1%

Screens deposited in PubChem BioAssay by National Center for Advancing Translational Sciences (NCATS).
